Drawing on article PMC12864922, “TDP-43 directly inhibits mRNA accumulation in neurites through modulation of mRNA stability”, this text covers binding signal for twelve molecules.

Whole data set: some 9,900 sequences, median “r (bound/input frequency ratio)” near 0.7, cut for the highest 2% near 6.5. This excerpt belongs to a sample that is enriched for the highest values.

B1: ENSMUSG00000061578.638|Ksr2 (ssRNA)
RNA: GGGAGUUCUACAGUCCGACGAUCGCUUCGAUAUCCGCAUGCUAAGGAAUGGUGCUAGCUAGGGUGUGAGCCAAGCCCUUGAGGCUACUGUGAGUUAUGAGAUGUGUCCAACCCUCAGCCCACAGACUGCAUAUGCCCCAGGACAGCUGUGAAGGUGACCCAAUACAAAAUCGUAAACUAACUUAAAACCAUUAAGGGUUUUUGUUUUGUUGUUGUUUGCUGGCUUUUUGUUUUUUGGGUUGGUUUUCUUUUUCUUUCUUUCUUUUUUUUUUUUUUUUCCAACUCAAGUGUGAACUUUGUUGAUCUCUUGCGGUCGCACUAGUGUGGAAUUCUCGGGUGUCAAGG
B2: ENSMUSG00000028439.326|Fam219a (ssRNA)
RNA: GGGAGUUCUACAGUCCGACGAUCGCUUCGAUAUCCGCAUGCUAAGAUCCUAAUUAGAUAAGAAAAUGCCAAGGGAGGCAAGCCAGAGAAAGCAUCUGCAGGGGCCACAGGCCCAUGGUGGCCCCAUCUGAGCCCCCUCUCCCACCCCAGUUCGCAUCCCCACCACUCAUCAUCUGGGCCCCAACGCUAGAACUCCCCCCACCGCAUCCCCACUGGGCUCUUUGACUCACCCUUCUAGAACAUGGGUGCCUCCUCUCUUUAGACUGCUGCCUUUGCCUCUGACUUCCUGUGGGAUUGAGAGCCACUCUUGCGGUCGCACUAGUGUGGAAUUCUCGGGUGUCAAGG
B3: ENSMUSG00000061578.1149|Ksr2 (ssRNA)
RNA: GGGAGUUCUACAGUCCGACGAUCGCUUCGAUAUCCGCAUGCUAAAUGGCCCAGAAUUAUAGAGGACAGAGGAGAAGGUGGGCAUUGCAAGAUGCUGGAGCUUGGAAAGCAUGGUGGAAUUUGAUACACAUGAUCACCAAGCACCACCCGGGGAAGAAACUGGGUCACUGAGUCACUGGGUCACUCUGUUCCCUGAAGGCCCACCAACCACAUCCGCAUCCUACCUAGGGUGGAACUUUGACUGUCCUCGGGUGUCUCUGCUGUAUAUAGGCCAGUCACAAGCCCUUCUAAAAGCCUGCUCUUGCUCUUGCGGUCGCACUAGUGUGGAAUUCUCGGGUGUCAAGG
B4: ENSMUSG00000043670.237|Diras1|105:109;215:227;238:244 (ssRNA)
RNA: GGGAGUUCUACAGUCCGACGAUCGCUUCGAUAUCCGCAUGCUAGGGGUGGGUGACACAGGCCUGUCUGAUGAGCACCAGGUCUGUUCCAGGCUGUGGCAAGCUGGCUCCUGGCUCAGAAGUGACAAAGCUGCAGUACAGAGGCCUCACACACAGGUCAUCACCUCACAGUGGCUACAGACCAGGCUGUGGCCUGAGUGAGCUGGAACCUCUGGGGUGGGGACGAGAAAGAGAGAGGGAGAGAGAGGGGGGAGAGUGACACACACACACACAAGGGGGAGACACACACGGGGAAGAGUGAGAGACUCUUGCGGUCGCACUAGUGUGGAAUUCUCGGGUGUCAAGG
B5: ENSMUSG00000043670.232|Diras1 (ssRNA)
RNA: GGGAGUUCUACAGUCCGACGAUCGCUUCGAUAUCCGCAUGCUAGUGGUGUGUCUGUAUGGCUCUGUGUUUUCAGGGGUGGGUGACACAGGCCUGUCUGAUGAGCACCAGGUCUGUUCCAGGCUGUGGCAAGCUGGCUCCUGGCUCAGAAGUGACAAAGCUGCAGUACAGAGGCCUCAGUGUGAGGUCAUCACCUCACAGUGGCUACAGACCAGGCUGUGGCCUGAGUGAGCUGGAACCUCUGGGGUGGGGACGAGAAAGAGAGAGGGAGAGAGAGGGGGGAGAGUGAGUGUGUGUGUGUGAAGCUCUUGCGGUCGCACUAGUGUGGAAUUCUCGGGUGUCAAGG
B6: ENSMUSG00000043670.241|Diras1|81:85;191:203;214:220;245:253 (ssRNA)
RNA: GGGAGUUCUACAGUCCGACGAUCGCUUCGAUAUCCGCAUGCUAGAUGAGCACCAGGUCUGUUCCAGGCUGUGGCAAGCUGGCUCCUGGCUCAGAAGUGACAAAGCUGCAGUACAGAGGCCUCACACACAGGUCAUCACCUCACAGUGGCUACAGACCAGGCUGUGGCCUGAGUGAGCUGGAACCUCUGGGGUGGGGACGAGAAAGAGAGAGGGAGAGAGAGGGGGGAGAGUGACACACACACACACAAGGGGGAGACACACACGGGGAAGAGUGAGAGAGAUAGAGUCAUACACACAGAGGGACUCUUGCGGUCGCACUAGUGUGGAAUUCUCGGGUGUCAAGG
B7: ENSMUSG00000043670.240|Diras1|87:91;197:209;220:226;251:259 (ssRNA)
RNA: GGGAGUUCUACAGUCCGACGAUCGCUUCGAUAUCCGCAUGCUACUGUCUGAUGAGCACCAGGUCUGUUCCAGGCUGUGGCAAGCUGGCUCCUGGCUCAGAAGUGACAAAGCUGCAGUACAGAGGCCUCACACACAGGUCAUCACCUCACAGUGGCUACAGACCAGGCUGUGGCCUGAGUGAGCUGGAACCUCUGGGGUGGGGACGAGAAAGAGAGAGGGAGAGAGAGGGGGGAGAGUGACACACACACACACAAGGGGGAGACACACACGGGGAAGAGUGAGAGAGAUAGAGUCAUACACACACUCUUGCGGUCGCACUAGUGUGGAAUUCUCGGGUGUCAAGG
B8: ENSMUSG00000043670.236|Diras1|111:115;221:233;244:250 (ssRNA)
RNA: GGGAGUUCUACAGUCCGACGAUCGCUUCGAUAUCCGCAUGCUAUUUUCAGGGGUGGGUGACACAGGCCUGUCUGAUGAGCACCAGGUCUGUUCCAGGCUGUGGCAAGCUGGCUCCUGGCUCAGAAGUGACAAAGCUGCAGUACAGAGGCCUCACACACAGGUCAUCACCUCACAGUGGCUACAGACCAGGCUGUGGCCUGAGUGAGCUGGAACCUCUGGGGUGGGGACGAGAAAGAGAGAGGGAGAGAGAGGGGGGAGAGUGACACACACACACACAAGGGGGAGACACACACGGGGAAGAGUCUCUUGCGGUCGCACUAGUGUGGAAUUCUCGGGUGUCAAGG
B9: ENSMUSG00000043670.233|Diras1 (ssRNA)
RNA: GGGAGUUCUACAGUCCGACGAUCGCUUCGAUAUCCGCAUGCUAUGUCUGUAUGGCUCUGUGUUUUCAGGGGUGGGUGACACAGGCCUGUCUGAUGAGCACCAGGUCUGUUCCAGGCUGUGGCAAGCUGGCUCCUGGCUCAGAAGUGACAAAGCUGCAGUACAGAGGCCUCAGUGUGAGGUCAUCACCUCACAGUGGCUACAGACCAGGCUGUGGCCUGAGUGAGCUGGAACCUCUGGGGUGGGGACGAGAAAGAGAGAGGGAGAGAGAGGGGGGAGAGUGAGUGUGUGUGUGUGAAGGGGGAGCUCUUGCGGUCGCACUAGUGUGGAAUUCUCGGGUGUCAAGG
B10: ENSMUSG00000043670.242|Diras1|75:79;185:197;208:214;239:247 (ssRNA)
RNA: GGGAGUUCUACAGUCCGACGAUCGCUUCGAUAUCCGCAUGCUACACCAGGUCUGUUCCAGGCUGUGGCAAGCUGGCUCCUGGCUCAGAAGUGACAAAGCUGCAGUACAGAGGCCUCACACACAGGUCAUCACCUCACAGUGGCUACAGACCAGGCUGUGGCCUGAGUGAGCUGGAACCUCUGGGGUGGGGACGAGAAAGAGAGAGGGAGAGAGAGGGGGGAGAGUGACACACACACACACAAGGGGGAGACACACACGGGGAAGAGUGAGAGAGAUAGAGUCAUACACACAGAGGGAGGGAGACUCUUGCGGUCGCACUAGUGUGGAAUUCUCGGGUGUCAAGG
B11: ENSMUSG00000043670.238|Diras1|99:103;209:221;232:238 (ssRNA)
RNA: GGGAGUUCUACAGUCCGACGAUCGCUUCGAUAUCCGCAUGCUAGGUGACACAGGCCUGUCUGAUGAGCACCAGGUCUGUUCCAGGCUGUGGCAAGCUGGCUCCUGGCUCAGAAGUGACAAAGCUGCAGUACAGAGGCCUCACACACAGGUCAUCACCUCACAGUGGCUACAGACCAGGCUGUGGCCUGAGUGAGCUGGAACCUCUGGGGUGGGGACGAGAAAGAGAGAGGGAGAGAGAGGGGGGAGAGUGACACACACACACACAAGGGGGAGACACACACGGGGAAGAGUGAGAGAGAUAGACUCUUGCGGUCGCACUAGUGUGGAAUUCUCGGGUGUCAAGG
B12: ENSMUSG00000043670.234|Diras1 (ssRNA)
RNA: GGGAGUUCUACAGUCCGACGAUCGCUUCGAUAUCCGCAUGCUAUAUGGCUCUGUGUUUUCAGGGGUGGGUGACACAGGCCUGUCUGAUGAGCACCAGGUCUGUUCCAGGCUGUGGCAAGCUGGCUCCUGGCUCAGAAGUGACAAAGCUGCAGUACAGAGGCCUCAGUGUGAGGUCAUCACCUCACAGUGGCUACAGACCAGGCUGUGGCCUGAGUGAGCUGGAACCUCUGGGGUGGGGACGAGAAAGAGAGAGGGAGAGAGAGGGGGGAGAGUGAGUGUGUGUGUGUGAAGGGGGAGAGUGUGCUCUUGCGGUCGCACUAGUGUGGAAUUCUCGGGUGUCAAGG

In this assay the target is TDP-43 (Homo sapiens, UniProt Q13148 1-414). As to the kind of experiment: RNA Bind-n-Seq with designed 260-mer pool; 25 mM Tris-HCl, 150 mM KCl, 3 mM MgCl2, BSA (printed 500 mg/mL), 20 units/mL SUPERase IN; pH not stated; 500 nM RNA pool, 1 h, 4 C; TDP-43 5, 50, 500 nM; high values mean tight binding. Conditions: protein: recombinant; tags: SBP (GST cleaved off with PreScission; pGEX-GST-SBP). In short, it runs like this: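 In 25 mM Tris-HCl, 150 mM KCl, 3 mM MgCl2, BSA and SUPERase IN, 500 nM of an in vitro-transcribed 260-nt 3′ UTR oligo pool was incubated for 1 h at 4 °C with SBP-tagged TDP-43 (5, 50 or 500 nM) captured on streptavidin beads. RNA remaining after washes was biotin-eluted, reverse transcribed, PCR-amplified and sequenced. Binding, R, is the bound-sample abundance of each oligo, normalized to mapped reads, divided by its abundance in input. Each duplicate used a separate, independent protein batch.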
Sequence of TDP-43 (Q13148 whole entry): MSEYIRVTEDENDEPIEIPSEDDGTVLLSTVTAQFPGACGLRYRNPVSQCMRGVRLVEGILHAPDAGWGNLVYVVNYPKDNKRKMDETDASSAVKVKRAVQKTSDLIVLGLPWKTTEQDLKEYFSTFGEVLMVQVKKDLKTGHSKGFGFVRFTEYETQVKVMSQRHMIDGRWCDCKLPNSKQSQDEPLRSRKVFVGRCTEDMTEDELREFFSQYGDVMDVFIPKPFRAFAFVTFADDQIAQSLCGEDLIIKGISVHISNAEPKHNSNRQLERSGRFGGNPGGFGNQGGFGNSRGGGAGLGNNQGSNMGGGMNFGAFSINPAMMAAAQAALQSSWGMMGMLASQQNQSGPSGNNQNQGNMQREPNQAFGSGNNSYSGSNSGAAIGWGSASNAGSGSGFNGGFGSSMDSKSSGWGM
In the case of B1, the binding signal is 0.297 R (bound/input frequency ratio).

As to B2, the binding signal is 1.54 R (bound/input frequency ratio). In the case of B3, the binding signal is 0.863 R (bound/input frequency ratio). With B4 the figure was 9.04 R (bound/input frequency ratio).

Turning to B5, the binding signal is 6.45 R (bound/input frequency ratio).

With B6, the binding signal was 4.89 R (bound/input frequency ratio). With B7 the figure was 3.45 R (bound/input frequency ratio); with B8, 3.82 R (bound/input frequency ratio); with B9, 7.61 R (bound/input frequency ratio).

On to B10, for which the binding signal is 12.1 R (bound/input frequency ratio). On to B11, for which the binding signal was 4.05 R (bound/input frequency ratio). For the molecule B12, the binding signal was 6.5 R (bound/input frequency ratio).
